Assay results as given in PubChem BioAssay.
The source made the active and inactive calls. Rule as the data show it, unless noted: active = inhibition above about 80%; inactive = the rest.

Assays:
[1] = growth inhibition, single agent or in combination, cell-based, chromothripsis tumors, cisplatin or BGB combos (AID 1671449); conditions: LFS_MB_P medulloblastoma cells;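 also: cells exposed for 96 hours; 0% = vehicle DMSO and 100% = killing by high DMSO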
[2] = growth inhibition, single agent and combos, cell-based, chromothripsis tumors, cisplatin or BGB combos (AID 1671450); conditions: HDN33 neuroblastoma cells, stronger effect = higher value;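 also: cells exposed to compound for four days; 0% = vehicle DMSO and 100% = cell killing by high DMSO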
[3] = growth inhibition, single agents and combos, ICB984, cell-based, cisplatin or BGB combos, synergistic combos for chromothripsis tumors (AID 1671451; call rule not given here;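 also: cells exposed for 96 hours before readout; 0% = vehicle DMSO and 100% = killing by high DMSO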); conditions: ICB984 medulloblastoma cells, drug combinations, stronger effect = higher value
[4] = growth inhibition, single agents and combos, LFS_MB_1R, cell-based, cisplatin or BGB combos, synergistic combos for chromothripsis tumors (AID 1671452); conditions: LFS_MB_1R medulloblastoma cells, stronger effect = higher value;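 also: cells exposed for 96 hours before readout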
[5] = growth inhibition, single agents and combos, HTB85, cell-based, BGB or cisplatin IC20 combos, synergistic combos for chromothripsis tumors (AID 1671453); conditions: HTB85 osteosarcoma cells, drug combinations, stronger effect = higher value;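 also: cells exposed for 96 hours before readout; 0% = vehicle DMSO and 100% = high DMSO killing control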
[6] = growth inhibition, single agents and combos, CRL2098, cell-based, BGB or cisplatin IC20 combos, synergistic combos for chromothripsis tumors (AID 1671454); conditions: CRL2098 osteosarcoma cells, drug combinations, stronger effect = higher value;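 also: cells exposed for 96 h before readout; 0% = vehicle DMSO and 100% = killing by high DMSO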
[7] = growth inhibition, single agents and combos, HD-MB03, cell-based, BGB or cisplatin IC20 combos, synergistic combos for chromothripsis tumors (AID 1671455; in the data active = inhibition above about 83%;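 also: 0% = vehicle DMSO and 100% = high DMSO as cytotoxic control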); conditions: HD-MB03 medulloblastoma cells, stronger effect = higher value
[8] = growth inhibition, single agents and combos, UWB1.289, cell-based, BGB or cisplatin combos, synergistic combos for chromothripsis tumors (AID 1671456); conditions: UWB1.289 ovarian carcinoma cells, stronger effect = higher value;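 also: cells exposed to compound for four days; 0% = vehicle DMSO and 100% = killing by high DMSO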
[9] = growth inhibition, single agents and combos, LFS_MB_2R, cell-based, cisplatin combos, synergistic combos for chromothripsis tumors (AID 1671457); conditions: LFS_MB_2R medulloblastoma cells, stronger effect = higher value;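 also: cells exposed to compound for four days before readout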
[10] = growth inhibition, MDA-MB-436, cell-based, BGB or cisplatin combos, synergistic combos for chromothripsis tumors (AID 1671458; call rule not given here;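 also: cells exposed for 96 hours; 0% = vehicle DMSO and 100% = killing by high DMSO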); conditions: MDA-MB-436 breast carcinoma growth inhibition, drug combinations, stronger effect = higher value
[11] = UWB1.289_BRCA1 ovarian cancer growth, cell-based, BGB or cisplatin combinations (AID 1671459); conditions: UWB1.289 BRCA1 ovarian carcinoma, drug combinations, stronger effect = higher value
[12] = drug combination toxicity in non-malignant astrocytes – cell-based, BGB or cisplatin IC20 combos, cytotoxicity control for chromothriptic childhood tumor combination screen (AID 1671460); conditions: Human astrocytes, viability inhibition, drug combinations, at 0.5 µM, stronger effect = higher value;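 also: cells exposed to compounds for 96 hours before viability readout; 0% = vehicle and 100% = killing control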
[13] = BT084 cell growth, single and combined drugs, ICGC_MB145, cisplatin and BGB IC40 combos (AID 1671461); conditions: BT084 medulloblastoma cells, drug combinations, stronger effect = higher value;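 also: cells exposed to drugs for 96 hours; 0% = vehicle DMSO and 100% = high DMSO full killing control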
[14] = RCMB18 cell growth, single agent and combined, cisplatin and BGB IC40 combos (AID 1671462); conditions: RCMB18 medulloblastoma cells, stronger effect = higher value;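 also: cells exposed to compound for four days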
[15] = CRL1545 cell growth, single agent and combined, cisplatin and BGB IC20 combos (AID 1671464); conditions: CRL1545 osteosarcoma cells, stronger effect = higher value;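 also: cells exposed to compound for 96 hours before readout; 0% = vehicle DMSO and 100% = high DMSO killing control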
[16] = at 0.5 µM, stronger effect = higher value
[17] = measured here: combination with BGB IC20, at 0.005 µM
[18] = measured here: combination with BGB IC40, at 0.005 µM
[19] = measured here: combination with BGB IC40, at 0.05 µM
[20] = measured here: combination with cisplatin, at 0.5 µM, stronger effect = higher value
[21] = measured here: combination with cisplatin, at 5 µM, stronger effect = higher value
[22] = measured here: with BGB IC20 combination, at 0.5 µM
[23] = measured here: with cisplatin IC20 combination, at 0.5 µM
[24] = measured here: 5 uM single agent, at 5 µM
[25] = measured here: combination with cisplatin, at 0.5 µM
[26] = measured here: combination with cisplatin, at 5 µM
[27] = measured here: with BGB IC20, at 0.5 µM
[28] = measured here: with BGB IC20, at 5 µM
[29] = measured here: with cisplatin IC20, at 0.5 µM
[30] = measured here: with cisplatin IC20, at 5 µM
[31] = measured here: combination with BGB at IC20, at 0.5 µM
[32] = measured here: combination with cisplatin at IC20, at 0.5 µM
[33] = measured here: combo with BGB at IC20, at 0.5 µM
[34] = measured here: combo with cisplatin at IC20, at 0.5 µM
[35] = measured here: inhibition with BGB combination, at 0.05 µM
[36] = measured here: inhibition with cisplatin combination, at 0.05 µM
[37] = measured here: BGB combination, at 0.5 µM
[38] = measured here: BGB combination, at 5 µM
[39] = measured here: cisplatin combination, at 0.5 µM
[40] = measured here: cisplatin combination, at 5 µM
[41] = BGB combination, concentration series, at 5 µM
[42] = cisplatin combination, concentration series, at 5 µM
[43] = measured here: combo with BGB IC20
[44] = measured here: combo with cisplatin IC20
[45] = cisplatin combination, at 0.5 µM
[46] = measured here: BGB IC40 combination 0.05 uM, at 0.05 µM
[47] = measured here: BGB IC40 combination, at 0.05 µM

In the case of `O=c1[nH]c(=S)[nH]c2nc(-c3ccccc3)c(-c3ccccc3)nc12`, the inhibition [1, 16] is reported as -4.47% (inactive), the inhibition [1, 17] is reported as -16.2% and the inhibition [1, 18] is reported as -17.7%. It also gave an inhibition [1, 19] of -55%, an inhibition [1, 20] of -17.6% and an inhibition [1, 21] of -30.5%. For the same compound, the inhibition ([2]; BGB combo, at 5 µM) was -12.8%, the inhibition ([2]; at 0.5 µM) was -3.23% (inactive) and the inhibition ([2]; cisplatin combo, at 5 µM) was -3.41%. It also gave an inhibition [2, 22] of -5.44%, an inhibition [2, 23] of 12.5% and an inhibition ([2]; single agent, at 5 µM) of 8.28%. For the same compound, the inhibition ([3]; BGB IC20 combo, at 0.005 µM) was -5.97%, the inhibition ([3]; BGB IC40 combo, at 0.005 µM) was -18.7% and the inhibition ([3]; BGB IC40 combo, at 0.05 µM) was -15.7%. For the same compound, the inhibition ([3]; at 0.5 µM) was -20.3% (inactive), the inhibition ([3]; cisplatin combo, at 0.05 µM) was -19.8% and the inhibition ([3]; cisplatin combo, at 0.5 µM) was -15.9%. The inhibition ([3]; cisplatin combo, at 5 µM) was -36.6%, the inhibition [3, 24] was 8.29% and the inhibition ([4]; at 0.5 µM) was -12.5% (inactive). The inhibition [4, 19] was -14.1%, the inhibition [4, 25] was -36.2% and the inhibition [4, 26] was -28.2%. For the same compound, the inhibition ([5]; at 0.5 µM) was -2.11% (inactive), the inhibition [5, 27] was -2.07% and the inhibition [5, 28] was -2.27%. It also gave an inhibition [5, 29] of -3.18%, an inhibition [5, 30] of -32% and an inhibition ([5]; single agent, at 5 µM) of 0.689%. The inhibition ([6]; at 0.5 µM) was -39.5% (inactive), the inhibition [6, 31] was -21.3% and the inhibition [6, 32] was -56.3%. For the same compound, the inhibition ([7]; at 0.5 µM) was 1.96% (inactive), the inhibition [7, 33] was -7.2% and the inhibition [7, 34] was 15.9%. The inhibition ([8]; at 0.5 µM) was 8.37% (inactive), the inhibition [8, 35] was 69.6% and the inhibition [8, 36] was 18.6%. For the same compound, the inhibition ([9]; at 0.5 µM) was -9.62% (inactive), the inhibition [9, 25] was -6.67% and the inhibition [9, 26] was 4.64%. The inhibition ([10]; at 0.5 µM) was -2.86% (inactive), the inhibition [10, 37] was -6.6% and the inhibition [10, 38] was -11.7%. For the same compound, the inhibition [10, 39] was 0.551%, the inhibition [10, 40] was -30.7% and the inhibition [11, 41] was 8.97%. The inhibition ([11]; at 0.5 µM) was 3.94% (inactive), the inhibition [11, 42] was -14.9% and the inhibition [12] was 4.94% (inactive). The inhibition [12, 43] was 4.6%, the inhibition [12, 44] was -1.31% and the inhibition ([13]; at 0.5 µM) was -2.6% (inactive). It also gave an inhibition [13, 45] of -10.5%, an inhibition ([13]; cisplatin combination, at 5 µM) of 0.186% and an inhibition [13, 46] of -24.1%. For the same compound, the inhibition ([13]; single agent, at 5 µM) was 0.55%, the inhibition ([14]; at 0.5 µM) was -2.13% (inactive) and the inhibition ([14]; cisplatin combo, at 5 µM) was -6.02%. For the same compound, the inhibition [14, 47] was -12.2%, the inhibition [14, 25] was 41.9% and the inhibition ([14]; single agent, at 5 µM) was -34.1%. The inhibition ([15]; at 0.5 µM) was -17.1% (inactive), the inhibition [15, 22] was -18.6% and the inhibition [15, 23] was -18.2%. For the same compound, the inhibition ([15]; single agent, at 0.05 µM) was -5.63% and the inhibition ([15]; single agent, at 5 µM) was -50.2%.

For `CN(C)C(=S)NN=C(c1ccccn1)c1ccccn1`, the inhibition [1, 16] was 9.49% (inactive), the inhibition [1, 17] was 65.9% and the inhibition [1, 18] was 60.3%. The inhibition [1, 19] was 73.6%, the inhibition [1, 20] was 14.7% and the inhibition [1, 21] was 65.2%. The inhibition ([2]; BGB combo, at 5 µM) was 93.5%, the inhibition ([2]; at 0.5 µM) was 96.3% (active) and the inhibition ([2]; cisplatin combo, at 5 µM) was 96.8%. It also gave an inhibition [2, 22] of 96.5%, an inhibition [2, 23] of 96.3% and an inhibition ([2]; single agent, at 5 µM) of 95.4%. It also gave an inhibition ([3]; BGB IC20 combo, at 0.005 µM) of 49.9%, an inhibition ([3]; BGB IC40 combo, at 0.005 µM) of 48.2% and an inhibition ([3]; BGB IC40 combo, at 0.05 µM) of 88.6%. The inhibition ([3]; at 0.5 µM) was -3.29% (inactive), the inhibition ([3]; cisplatin combo, at 0.05 µM) was 88.1% and the inhibition ([3]; cisplatin combo, at 0.5 µM) was -11.8%. For the same compound, the inhibition ([3]; cisplatin combo, at 5 µM) was 27.2%, the inhibition [3, 24] was 32% and the inhibition ([4]; at 0.5 µM) was 82.5% (active). For the same compound, the inhibition [4, 19] was 62.2%, the inhibition [4, 25] was 96.8% and the inhibition [4, 26] was 91.5%. The inhibition ([5]; at 0.5 µM) was 89.9% (active), the inhibition [5, 27] was 85.2% and the inhibition [5, 28] was 92.5%. For the same compound, the inhibition [5, 29] was 91%, the inhibition [5, 30] was 88.7% and the inhibition ([5]; single agent, at 5 µM) was 90.5%. For the same compound, the inhibition ([6]; at 0.5 µM) was 98% (active), the inhibition [6, 31] was 97.8% and the inhibition [6, 32] was 98.6%. The inhibition ([7]; at 0.5 µM) was 86.8% (active), the inhibition [7, 33] was 70.3% and the inhibition [7, 34] was 93.8%. The inhibition ([8]; at 0.5 µM) was 88% (active), the inhibition [8, 35] was 90.6% and the inhibition [8, 36] was 92.1%. The inhibition ([9]; at 0.5 µM) was 61.3% (inactive), the inhibition [9, 25] was 70.1% and the inhibition [9, 26] was 64.5%. For the same compound, the inhibition ([10]; at 0.5 µM) was 81.2% (active), the inhibition [10, 37] was 73.4% and the inhibition [10, 38] was 86%. It also gave an inhibition [10, 39] of 85.1%, an inhibition [10, 40] of 93.7% and an inhibition [11, 41] of 121%. The inhibition ([11]; at 0.5 µM) was 87% (active), the inhibition [11, 42] was 127% and the inhibition [12] was 77.8% (inactive). The inhibition [12, 43] was 77.7%, the inhibition [12, 44] was 72.8% and the inhibition ([13]; at 0.5 µM) was 72.7% (inactive). For the same compound, the inhibition [13, 45] was 77.7%, the inhibition ([13]; cisplatin combination, at 5 µM) was 74% and the inhibition [13, 46] was 80.3%. The inhibition ([13]; single agent, at 5 µM) was 83.9%, the inhibition ([14]; at 0.5 µM) was 82.2% (active) and the inhibition ([14]; cisplatin combo, at 5 µM) was 90.5%. The inhibition [14, 47] was 80.1%, the inhibition [14, 25] was 86% and the inhibition ([14]; single agent, at 5 µM) was 94.3%. The inhibition ([15]; at 0.5 µM) was 96.9% (active), the inhibition [15, 22] was 97.1% and the inhibition [15, 23] was 96.8%. It also gave an inhibition ([15]; single agent, at 0.05 µM) of 88.4% and an inhibition ([15]; single agent, at 5 µM) of 89.2%.
